Measurements from the supplement of paper PMC13380429.

Each molecule was assayed on Vero E6 infected with SARS-CoV-2 (assay: morphology score (similarity to uninfected cells); higher = more like uninfected cells). Conditions: 24 h.

SMILES	morphology score
CCN(c1cc(-c2ccc(CN3CCOCC3)cc2)cc(C(=O)NCc2c(C)cc(C)[nH]c2=O)c1C)C1CCOCC1 [tazemetostat] (10 µM)	0.0658
Clc1ccc(COC(Cn2ccnc2)c2ccc(Cl)cc2Cl)c(Cl)c1 (configuration not stated) [miconazole] (10 µM)	-0.274
COc1ccc(-c2nc(N3CCOCC3)c3sc(CN(C)c4ncc(C(=O)NO)cn4)cc3n2)cn1 (10 µM)	-0.449
C#CCOC(=O)C1=CCCN(C)C1 [arecaidine-propargyl-ester] (10 µM)	0.0331
C[n+]1ccc(C(=O)NCc2ccccc2)cc1 [enisamium-iodide] (10 µM)	0.172
CN1[C@@H]2CC[C@H]1C[C@@H](OC(=O)C(CO)c1ccccc1)C2 (some centres not stated) (10 µM)	-0.21
O=C(O)CC(S)C(=O)O (configuration not stated) [mercaptosuccinic-acid] (10 µM)	-0.089

Each molecule was assayed on Vero E6 infected with SARS-CoV-2 (assay: SARS-CoV-2 infection rate relative to infected DMSO; higher = more infection, active = 60 or less). Conditions: 24 h.

SMILES	SARS-CoV-2 infection rate
S=C(NC1CCCCC1)N1CCC(c2cnc[nH]2)CC1 [thioperamide] (10 µM)	96.5% (inactive)
Nc1nc(=O)c2sc(=O)n([C@@H]3O[C@H](CO)[C@@H](O)[C@H]3O)c2[nH]1 (10 µM)	100% (inactive)
CCCCCn1cc(C(=O)NC23CC4CC(CC(C4)C2)C3)c(=O)c2cc(-c3ccccc3)ccc21 (10 µM)	107% (inactive)
CCOP(=S)(OCC)Oc1ccc2c(C)c(Cl)c(=O)oc2c1 [coumophos] (10 µM)	110% (inactive)
O=C(NCCS(=O)(=O)c1ccc(C(F)(F)F)cn1)c1ccc(Cl)cc1 (10 µM)	99% (inactive)
CCCNC(=O)Nc1ccc(Oc2ncnc3cc(OC)c(OC)cc23)cc1Cl (10 µM)	108% (inactive)
COc1cccc(OC)c1OCCNC[C@H]1COc2ccccc2O1 (10 µM)	108% (inactive)
Cc1cc(C)c(S(=O)(=O)Nc2cccc(C(F)(F)F)c2)c(C)c1 (10 µM)	108% (inactive)
CN(C)CCOC(C)(c1ccccc1)c1ccccn1 (configuration not stated) [doxylamine] (10 µM)	96% (inactive)
CCc1ccc(C(=O)C(C)CN2CCCCC2)cc1 (configuration not stated) [eperisone] (10 µM)	80% (inactive)
C[C@@]1(O)[C@H](O)[C@@H](CO)O[C@H]1n1ccc(N)nc1=O (10 µM)	103% (inactive)
O=C(C[S+]([O-])Cc1ccco1)NC/C=C\COc1cc(CN2CCCCC2)ccn1 (configuration not stated) [lafutidine] (10 µM)	94% (inactive)
Cc1oc(-c2ccccc2)nc1CCC(=O)c1ccc(CC2SC(=O)NC2=O)cc1 (configuration not stated) [darglitazone] (10 µM)	98.5% (inactive)
C[C@](N)(Cc1ccc(O)cc1)C(=O)O [metirosine] (10 µM)	112% (inactive)
C[C@H](c1ccc2ccc(OC3CCC(C(F)(F)F)CC3)c(C(F)(F)F)c2c1)N1C2CCC1CC(C(=O)O)C2 (some centres not stated) [autotaxin-modulator-1] (10 µM)	91% (inactive)
CCOC(=O)Nc1ccc(NCc2c(C)cc(C)cc2C)cc1N (10 µM)	108% (inactive)
COc1cc2c(N3CCN(C(=O)Nc4ccc(OC(C)C)cc4)CC3)ncnc2cc1OCCCN1CCCCC1 [tandutinib] (10 µM)	95.5% (inactive)
CCn1nc(C)c2c1C(c1ccccc1)=NCC(=O)N2 [ripazepam] (10 µM)	109% (inactive)
CCOC(=O)c1c(C)n(C)c2ccc(O)cc12 [mecarbinate] (10 µM)	112% (inactive)
Cc1cc(Nc2ncnc3ccc(NC4=NC(C)(C)CO4)cc23)ccc1Oc1ccn2ncnc2c1 [tucatinib] (0.833333 µM)	114% (inactive)

SMILES	SARS-CoV-2 infection rate
OC[C@@H](O)[C@H]1O[C@@H]2O[C@H](C(Cl)(Cl)Cl)O[C@@H]2[C@H]1O [chloralose] (10 µM)	103% (inactive)
O=c1cc(N2CCOCC2)oc2c(-c3ccccc3)cccc12 (0.833333 µM)	98.5% (inactive)
Nc1nc(=O)c2nc(CNc3ccc(C(=O)N[C@@H](CCC(=O)O)C(=O)O)cc3)cnc2[nH]1 [folic-acid] (10 µM)	102% (inactive)
CC(=O)O[C@]1(C(C)=O)CC[C@H]2[C@@H]3C=C(Cl)C4=CC(=O)CC[C@]4(C)[C@H]3CC[C@@]21C [chlormadinone-acetate] (10 µM)	106% (inactive)
COc1cc(/C=C/C(=O)N2CCN(CC(=O)N3CCCC3)CC2)cc(OC)c1OC [cinepazide] (10 µM)	108% (inactive)
CC(C)C[C@H](NC(=O)CNC(=O)c1cc(Cl)ccc1Cl)B(O)O [ixazomib] (0.833333 µM)	93.5% (inactive)
CC1CCN(CCCC(=O)c2ccc(F)cc2)CC1 [melperone] (10 µM)	80.5% (inactive)
CC[C@]1(O)C[C@@H]2CN(CCc3c([nH]c4ccccc34)[C@@](C(=O)OC)(c3cc4c(cc3OC)N(C)[C@H]3[C@@](O)(C(N)=O)[C@H](O)[C@]5(CC)C=CCN6CC[C@]43[C@@H]65)C2)C1 [vindesine] (10 µM)	103% (inactive)
C[C@H](Nc1cc2c(-c3ccc4c(c3)OCO4)noc2cn1)c1ccccc1 (10 µM)	84.5% (inactive)
CCC[C@@H]1C[C@@H](C(=O)N[C@@H]([C@H]2O[C@H](SC)[C@H](OP(=O)(O)O)[C@@H](O)[C@H]2O)[C@H](C)Cl)N(C)C1 [Clindamycin phosphate] (10 µM)	107% (inactive)
CN(Cc1cc(Br)cc(Br)c1N)C1CCCCC1 [bromhexine] (10 µM)	102% (inactive)
c1ccc(-c2n[nH]c3c2oc2ccccc23)cc1 (10 µM)	98.5% (inactive)
C[C@]12CC[C@H]3[C@@H](CC[C@@]45O[C@@H]4C(O)=C(C#N)C[C@]35C)[C@@H]1CC[C@@H]2O [trilostane] (10 µM)	104% (inactive)
CCN(c1cc(-c2ccc(CN3CCOCC3)cc2)cc(C(=O)NCc2c(C)cc(C)[nH]c2=O)c1C)C1CCOCC1 [tazemetostat] (10 µM)	104% (inactive)
Clc1ccc(COC(Cn2ccnc2)c2ccc(Cl)cc2Cl)c(Cl)c1 (configuration not stated) [miconazole] (10 µM)	118% (inactive)
COc1ccc(-c2nc(N3CCOCC3)c3sc(CN(C)c4ncc(C(=O)NO)cn4)cc3n2)cn1 (10 µM)	116% (inactive)
C#CCOC(=O)C1=CCCN(C)C1 [arecaidine-propargyl-ester] (10 µM)	93.5% (inactive)
C[n+]1ccc(C(=O)NCc2ccccc2)cc1 [enisamium-iodide] (10 µM)	90% (inactive)
CN1[C@@H]2CC[C@H]1C[C@@H](OC(=O)C(CO)c1ccccc1)C2 (some centres not stated) (10 µM)	106% (inactive)
O=C(O)CC(S)C(=O)O (configuration not stated) [mercaptosuccinic-acid] (10 µM)	108% (inactive)
